“And” between values parts separate entries of the source, which are not always exact repeats. Equal values may be shown once. Results filed as inconclusive are left out. Where a call stands in place of a potency, no number is given. Some structures have more than one record in an assay (separate samples or runs), and their calls can disagree. The source made the active and inactive calls. Unless noted, calls come from the whole dose curve.
What was measured:
[1] = Nuclear factor erythroid 2-related factor 2/antioxidant responsive element (Nrf2/ARE) small molecule agonists: qHTS cell viability counter screen in human keratinocytes (AID 1919968; active = well fitted cell-killing curve with a large enough effect in the repeat runs; note: nearly all actives have a fitted effect of over 55% in size; note: potency is the fitted concentration of half-maximal effect)
In short: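 Stably transfected HaCaT (KeratinoSens), 1,500/well. Test agents in DMSO were applied for 23 h, 37 C/5% CO2. CellTiter-Fluor was incubated 1 h before the fluorescence read.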

[2] = Nuclear factor erythroid 2-related factor 2/antioxidant responsive element (Nrf2/ARE) small molecule agonists: luciferase reporter gene qHTS assay in human keratinocytes (AID 1919969); note: nearly all actives have a fitted effect of over 35% in size; note: potency is the fitted concentration of half-maximal effect
[3] = biological target: Gonadotropin-releasing hormone receptor (Homo sapiens) (UniProt P30968); experiment: Human gonadotropin-releasing hormone receptor (GnRHR) small molecule agonists, calcium flux assay in GnRHR-HEK293 cells (AID 1920063); note: nearly all actives have a fitted effect of over 35% in size; note: potency is the fitted concentration of half-maximal effect
In short: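 Stable human GnRHR HEK293 line. 18 h plating, then calcium dye for 1 h at 37 C. Agonist-mode compound addition from DMSO stocks; fluorescence monitored 3 min.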

[4] = G protein-coupled receptor (GPCR) small molecule agonists, calcium flux assay: HEK293 wild type cell line counter screen (AID 1920065)
In short: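 Following 18 h incubation at 37 C/5% CO2, plates got calcium dye for 1 h; compounds, ATP or DMSO were then pinned in and fluorescence followed kinetically (480/540 nm).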

[5] = p53 small molecule agonists, cell-based qHTS assay with human liver microsomes (AID 1963577)
In short: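 p53RE-bla cells, 4,000/well, compound added after 5 h, with human liver microsomes 0.5 mg/mL and NADPH 0.5 mg/mL final; 16 h at 37 C, then LiveBLAzer 2 h RT, fluorescence.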

[6] = p53 small molecule agonists, cell-based qHTS assay with rat liver microsomes (AID 1963578)
In short: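 p53RE-bla cells, 4,000/well, pre-incubated 5 h, then given compounds plus rat liver microsomes (0.5 mg/mL final) and NADPH (0.5 mg/mL final). Incubation 16 h at 37 C; beta-lactamase reporter read by LiveBLAzer fluorescence after 2 h at room temperature.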

[7] = p53 small molecule agonists, cell-based qHTS assay with human liver microsomes: qHTS cell viability counter screen (AID 1963579); note: nearly all actives have a fitted effect of over 45% in size; note: potency is the fitted concentration of half-maximal effect
In short: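 p53RE-bla cells, 4,000/well, dosed 5 hours after plating, with human liver microsomes (0.5 mg/mL final) plus NADPH (0.5 mg/mL final), 16 hours at 37 C. Viability read as CellTiter-Glo luminescence after 30 min at room temperature.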

[8] = p53 small molecule agonists, cell-based qHTS assay with rat liver microsomes: qHTS cell viability counter screen (AID 1963580); note: nearly all actives have a fitted effect of over 45% in size
In short: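 Cytotoxicity counter screen: intracellular ATP read by CellTiter-Glo luminescence in the p53 reporter wells. HCT-116 p53RE-bla cells were treated for 16 h at 37 C alongside rat liver microsomes and NADPH, each 0.5 mg/mL final.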

[9] = p53 small molecule agonists, cell-based qHTS assay: qHTS cell viability counter screen (AID 1963581); note: nearly all actives have a fitted effect of over 45% in size; note: potency is the fitted concentration of half-maximal effect
In short: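 qHTS counter screen: 16 h compound exposure at 37 C of p53RE-bla HCT-116 cells (4,000 per well, seeded 5 h prior), cell viability by ATP luminescence.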

[10] = p53 small molecule agonists, cell-based qHTS assay (AID 1963582; active = well fitted activation curve with a large enough effect in the signal ratio in the repeat runs, not every such curve was filed as active; the % refers to the signal ratio)
In short: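 Measured: fluorescence from cleaved LiveBLAzer substrate. System: p53RE-bla cells, 16 h compound treatment at 37 C, 2 h substrate step at room temperature.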

[11] = biological target: 5-hydroxytryptamine receptor 2A (Homo sapiens) (UniProt P28223); experiment: 5-hydroxytryptamine receptor 2A (HTR2A) small molecule antagonists, cell-based qHTS assay (AID 1963586); note: nearly all actives have a fitted effect of over 45% in size
In short: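 CHO cells stably expressing human HTR2A were plated for 18 h at 37 C, then loaded with calcium dye for 1 h. Compounds were preincubated 5 min at room temperature before DOI (4 nM solution) was added. Kinetic fluorescence was read for 3 min.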

[12] = biological target: 5-hydroxytryptamine receptor 2A (Homo sapiens) (UniProt P28223); experiment: 5-hydroxytryptamine receptor 2A (HTR2A) small molecule agonists, cell-based qHTS assay (AID 1963587); note: nearly all actives have a fitted effect of over 30% in size; note: potency is the fitted concentration of half-maximal effect
In short: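 Kinetic calcium-flux fluorescence (2 min, 1 sec intervals) after compound addition in agonist mode. HTR2A-CHO cells were cultured 18 h, then dye-loaded 1 h at 37 C.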

[13] = biological target: Muscarinic acetylcholine receptor M1 (Homo sapiens) (UniProt P11229); experiment: Cholinergic receptor muscarinic 1 (CHRM1) small molecule antagonists, cell-based qHTS assay (AID 1963588); note: nearly all actives have a fitted effect of over 40% in size
In short: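 Compounds were tested at 15 concentrations in three independent runs. Dye-loaded CHRM1-CHO cells were exposed 5 min at room temperature before stimulation by acetylcholine added at 50nM. Intracellular calcium was read kinetically on FDSS for 3 min.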

[14] = biological target: Muscarinic acetylcholine receptor M1 (Homo sapiens) (UniProt P11229); experiment: Cholinergic receptor muscarinic 1 (CHRM1) small molecule agonists, cell-based qHTS assay (AID 1963589); note: nearly all actives have a fitted effect of over 35% in size
In short: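 Kinetic fluorescence (1 s intervals) of calcium-sensitive dye in human M1 CHO cells after compound addition; cells pre-incubated 18 h at 37 C/5% CO2 and dye-loaded 1 h.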

[15] = cAMP Responsive Elements (CRE) small molecule agonists, cell-based qHTS assay (AID 1963590)
In short: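 Test agents in DMSO were incubated 3 h at 37 C/5% CO2 with CRE-bla HEK 293T cells seeded 18 h earlier; LiveBLAzer B/G FRET substrate was added and read after 2 h at room temperature.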

[16] = cAMP Responsive Elements (CRE) small molecule antagonists, cell-based qHTS assay (AID 1963591; active = well fitted inhibition curve with a large enough effect in the signal ratio in the repeat runs, not every such curve was filed as active; the % refers to the signal ratio)
In short: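 Reporter line CRE-bla HEK 293T in dialyzed-FBS DMEM; cells preincubated 18 h, treated 3 h with compound plus NKH477 (0.25 uM final); LiveBLAzer FRET, 2 h RT.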

[17] = biological target: Beta-2 adrenergic receptor (Homo sapiens) (UniProt P07550); experiment: Adrenergic beta2 receptor (ADRB2) small molecule antagonists, cell-based qHTS assay (AID 1963592); note: series mostly up to about 92 µM; nearly all actives have a fitted effect of over 50% in size
In short: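 Assay format: CHO-ADRB2 cells, 18-20hr seeding at 37C/5% CO2, then compound plus 1nM isoproterenol agonist mix for 0.5hr RT. Homogeneous time-resolved fluorescence cAMP detection after 1hr, expressed as 665/615 nm ratio.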

[18] = biological target: D(2) dopamine receptor (Homo sapiens) (UniProt P14416); experiment: Dopamine D2 receptor (DRD2) small molecule agonists, cell-based qHTS assay (AID 1963594); note: nearly all actives have a fitted effect of over 35% in size
In short: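 cAMP accumulation in DRD2-HEK293 cells measured by HTRF after 1 h detection; compounds added 10 min before NKH477 (200nM […]) forskolin-analogue stimulation, 30 min at room temperature, with Ro20-1724 present at 0.1 mM final.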

[19] = biological target: D(2) dopamine receptor (Homo sapiens) (UniProt P14416); experiment: Dopamine D2 receptor (DRD2) small molecule antagonists, cell-based qHTS assay (AID 1963595; active = well fitted inhibition curve with a large enough effect in the signal ratio in the repeat runs, with a control signal flat; the % refers to the signal ratio; note: potency is the fitted concentration of half-maximal effect)
In short: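 Human DRD2 antagonist qHTS measuring cAMP by HTRF. The cells are exposed to compound for 10 min, then to NKH477 (200 nM) and quinpirole (12 nM) for 30 min at RT, with Ro20-1724 (0.1 mM) present throughout.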

[20] = biological target: Beta-2 adrenergic receptor (Homo sapiens) (UniProt P07550); experiment: Adrenergic beta2 receptor (ADRB2) small molecule agonists, cell-based qHTS assay (AID 1963593);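 note: CHO cells stably overexpressing human ADRB2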
In short: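 CHO cells stably over-expressing ADRB2 were plated overnight at 37C, then dosed with compounds plus a stimulation mix containing 100uM IBMX and 25uM Ro-20-1724 for 0.5hr at room temperature. cAMP was measured by HTRF competition, 1hr.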

5-hydroxytryptamine receptor 2A (Homo sapiens), sequence (P28223 whole entry, looked up): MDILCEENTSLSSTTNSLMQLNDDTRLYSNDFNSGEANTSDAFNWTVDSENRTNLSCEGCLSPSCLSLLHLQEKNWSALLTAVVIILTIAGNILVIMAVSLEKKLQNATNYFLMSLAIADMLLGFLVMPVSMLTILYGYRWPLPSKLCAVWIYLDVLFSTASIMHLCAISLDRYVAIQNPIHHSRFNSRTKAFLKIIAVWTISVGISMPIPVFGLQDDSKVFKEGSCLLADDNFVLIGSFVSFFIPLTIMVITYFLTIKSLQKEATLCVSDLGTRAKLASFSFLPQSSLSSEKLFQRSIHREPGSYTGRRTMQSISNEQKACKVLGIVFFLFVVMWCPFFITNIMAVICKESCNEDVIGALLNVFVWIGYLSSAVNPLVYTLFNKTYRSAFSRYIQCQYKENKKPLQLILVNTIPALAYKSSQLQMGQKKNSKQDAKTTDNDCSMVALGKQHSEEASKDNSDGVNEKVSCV
Gonadotropin-releasing hormone receptor (Homo sapiens), sequence (P30968 whole entry, looked up): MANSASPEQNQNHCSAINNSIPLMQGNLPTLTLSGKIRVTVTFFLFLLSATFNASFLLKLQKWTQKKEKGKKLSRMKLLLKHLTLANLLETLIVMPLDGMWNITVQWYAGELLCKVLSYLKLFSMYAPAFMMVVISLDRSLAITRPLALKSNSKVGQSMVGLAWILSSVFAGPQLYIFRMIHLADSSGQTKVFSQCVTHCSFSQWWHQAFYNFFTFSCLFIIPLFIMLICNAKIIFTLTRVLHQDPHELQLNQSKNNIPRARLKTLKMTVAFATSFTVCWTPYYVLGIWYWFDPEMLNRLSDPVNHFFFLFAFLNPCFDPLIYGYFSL
Beta-2 adrenergic receptor (Homo sapiens), sequence (P07550 whole entry, looked up): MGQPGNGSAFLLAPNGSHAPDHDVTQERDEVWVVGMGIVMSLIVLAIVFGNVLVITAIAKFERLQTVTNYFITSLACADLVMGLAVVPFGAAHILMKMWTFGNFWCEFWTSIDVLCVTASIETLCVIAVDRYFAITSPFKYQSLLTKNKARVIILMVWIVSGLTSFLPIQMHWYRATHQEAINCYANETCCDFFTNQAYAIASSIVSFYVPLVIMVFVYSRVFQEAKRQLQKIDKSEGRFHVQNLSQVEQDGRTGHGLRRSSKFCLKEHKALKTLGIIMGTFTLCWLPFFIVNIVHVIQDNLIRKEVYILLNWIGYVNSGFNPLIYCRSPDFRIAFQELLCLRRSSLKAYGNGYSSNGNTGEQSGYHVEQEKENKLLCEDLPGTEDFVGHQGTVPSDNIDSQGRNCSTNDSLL
Muscarinic acetylcholine receptor M1 (Homo sapiens), sequence (P11229 whole entry, looked up): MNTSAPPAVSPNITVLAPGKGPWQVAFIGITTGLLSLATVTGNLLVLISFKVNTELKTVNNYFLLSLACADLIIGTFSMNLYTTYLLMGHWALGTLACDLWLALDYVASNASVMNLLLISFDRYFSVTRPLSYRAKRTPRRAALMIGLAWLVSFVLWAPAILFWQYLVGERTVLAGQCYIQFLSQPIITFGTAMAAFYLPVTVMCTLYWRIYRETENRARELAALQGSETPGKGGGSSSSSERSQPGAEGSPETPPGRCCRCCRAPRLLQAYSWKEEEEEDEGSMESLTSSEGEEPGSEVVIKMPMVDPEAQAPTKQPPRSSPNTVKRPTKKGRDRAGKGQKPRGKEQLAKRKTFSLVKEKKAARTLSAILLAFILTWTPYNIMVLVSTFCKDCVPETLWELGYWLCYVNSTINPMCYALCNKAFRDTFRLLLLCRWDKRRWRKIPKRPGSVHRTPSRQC
D(2) dopamine receptor (Homo sapiens), sequence (P14416 whole entry, looked up): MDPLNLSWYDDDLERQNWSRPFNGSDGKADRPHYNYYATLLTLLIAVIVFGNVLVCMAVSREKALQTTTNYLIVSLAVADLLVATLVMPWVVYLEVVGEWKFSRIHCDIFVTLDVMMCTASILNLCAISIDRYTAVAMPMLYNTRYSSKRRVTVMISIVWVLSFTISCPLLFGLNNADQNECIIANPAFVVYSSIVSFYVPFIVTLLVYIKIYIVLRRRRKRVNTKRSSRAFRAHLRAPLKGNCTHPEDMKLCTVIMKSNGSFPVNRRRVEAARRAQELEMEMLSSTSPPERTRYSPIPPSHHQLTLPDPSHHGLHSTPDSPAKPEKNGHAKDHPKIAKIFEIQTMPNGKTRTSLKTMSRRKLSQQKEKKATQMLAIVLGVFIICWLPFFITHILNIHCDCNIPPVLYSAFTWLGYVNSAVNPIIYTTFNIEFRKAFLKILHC

| SMILES | Potency [1] | Potency [2] | Potency [3] | Potency [4] | Potency [5] | Potency [6] | Potency [7] | Potency [8] | Potency [9] | Potency [10] | Potency [11] | Potency [12] | Potency [13] | Potency [14] | Potency [15] | Potency [16] | Potency [17] | Potency [18] | Potency [19] | Potency [20] |
| --- | --- | --- | --- | --- | --- | --- | --- | --- | --- | --- | --- | --- | --- | --- | --- | --- | --- | --- | --- | --- |
| O=C(O)C(F)(F)C(F)(F)C(F)(F)C(F)(F)C(F)(F)C(F)(F)C(F)(F)C(F)(F)C(F)(F)C(F)(F)F | inactive | inactive | inactive | inactive | inactive | inactive | inactive | inactive | inactive | inactive | inactive | inactive | inactive | inactive | inactive | inactive | inactive | inactive | inactive |  |
| CCNc1nc(NC(C)C)nc(OC)n1 | inactive | inactive | inactive |  |  | inactive | inactive | inactive | inactive | inactive | inactive | inactive | inactive | inactive | inactive | inactive | inactive | inactive | inactive | inactive |
| CCOS(=O)(=O)OCC | inactive | 68.7 µM (active) and inactive | inactive |  |  |  | inactive | inactive | inactive | inactive | inactive | inactive | inactive | inactive |  | inactive | inactive |  | inactive |  |
| CC(C)(C)C(=O)C(Cl)Cl | inactive | inactive | inactive | inactive | inactive | inactive | inactive | inactive | inactive | inactive | inactive | inactive | inactive | inactive | inactive | inactive | inactive | inactive | inactive |  |
| Clc1nc(Cl)nc(Nc2ccccc2Cl)n1 | inactive | inactive | inactive | inactive | inactive | inactive | inactive | inactive | inactive | inactive | inactive | inactive | inactive | inactive | inactive | inactive | inactive |  | inactive | inactive |
| COC(=O)c1ccccc1N | inactive | inactive | inactive | inactive | inactive | inactive | inactive | inactive | inactive | inactive | inactive | inactive | inactive | inactive | inactive | inactive |  | inactive | inactive | inactive |
| CC(Cl)Cl | inactive | 5.84 µM (active) | inactive | inactive | inactive | inactive | inactive | inactive | inactive | inactive | inactive |  | inactive | inactive | inactive | inactive | inactive | inactive | inactive |  |
| CCNc1nc(NCC)nc(SC)n1 | inactive | inactive | inactive | inactive | inactive | inactive | inactive | inactive | inactive | inactive | inactive | inactive | inactive | inactive | inactive | inactive | inactive | inactive | inactive | inactive |
| Cc1cccc(N)c1 | inactive | inactive | inactive |  |  | inactive | inactive | inactive | inactive | inactive | inactive | inactive | inactive | inactive | inactive |  | inactive | inactive | inactive |  |
| O=C(Cl)CCl | inactive | inactive | inactive | inactive | inactive | inactive | inactive | inactive | inactive | inactive | inactive | inactive | inactive | inactive | inactive | inactive | inactive | inactive | inactive | inactive |
| N#CSCSC#N | 14 µM (active) and 21.5 µM (active) | 15.2 µM (active) | 39.8 µM (active) |  |  | inactive | 26.3 µM (active) |  | 46.8 µM (active) |  | inactive | 50.1 µM (active) and 48.5 µM (active) | inactive |  |  |  |  | inactive | 27.9 µM (active) and 27 µM (active) |  |
| CCc1cc(C)cc(CC)c1-c1c(OC(=O)C(C)(C)C)n2n(c1=O)CCOCC2 | inactive | inactive | inactive | inactive | inactive | inactive | inactive | inactive | inactive | inactive | inactive | inactive |  | inactive | inactive |  | inactive | inactive | inactive |  |
| CC(C)(OOC(C)(C)c1ccccc1)c1ccccc1 | inactive | 21.7 µM (active) | inactive | inactive | inactive | inactive | inactive | inactive | inactive | inactive | inactive | inactive |  | inactive | inactive | inactive | inactive | inactive | inactive | inactive |
| Nc1ccc(Cl)c(Cl)c1 | inactive | inactive | inactive | inactive | inactive | inactive | inactive | inactive | inactive | inactive | inactive | inactive | inactive | inactive | inactive | inactive | inactive | inactive | inactive | inactive |
| c1ccc2sc(SNC3CCCCC3)nc2c1 | inactive | 53.9 µM (active) and 61.1 µM (active) | inactive |  |  |  | inactive | inactive | inactive |  | inactive | inactive | inactive | inactive | inactive | inactive | inactive | inactive | inactive | inactive |

— PubChem BioAssay (Tox21)
